Experimental data reported in PubChem BioAssay.
The source made the active and inactive calls.

Tests used:
Albumin (Bos taurus) = Albumin (Bos taurus) (UniProt P02769); assay: compounds binding labelled BSA control protein – biochemical, small-molecule microarray, Alexa647 label, 635/667 nm fluorescence, artefact control for SMM control protein annotation, profiling panel (AID 1118); conditions: BSA-A647 binding, fluorescence 635 nm, higher = more signal;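 also: score merges 667 nm emission intensity and signal-to-noise per printed compound spot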
[1] = probe aXIP binding to arrayed compounds – biochemical, NeuroSMM set, 635/667 nm fluorescence, primary screen (AID 1119); conditions: small-molecule microarray, higher = more signal, called active from +8 up or from −8 down;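 also: probe is the protein aXip251-270 applied at 1 µg/mL to compound-printed slides; binding of probe to printed compounds measured as 667 nm fluorescence plus signal to noise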
[2] = probe aNOTCH3 binding on compound microarray – biochemical, small-molecule microarray, 635/667 nm fluorescence, primary screen (AID 1120); conditions: higher = more signal;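 also: probe is a biotin-tagged antibody raised against NOTCH3 rather than NOTCH3 protein; score merges spot fluorescence near 667 nm with spot signal to noise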
[3] = probe aNOTCH2 binding on compound microarray – biochemical, small-molecule microarray, 635/667 nm fluorescence, primary screen (AID 1121); conditions: higher = more signal;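 also: score merges feature fluorescence read at 667 nm with its signal to noise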
[4] = biological target: Carbonic anhydrase 2 (Homo sapiens) (UniProt P00918); assay: compounds binding carbonic anhydrase 2 – biochemical, small-molecule microarray, Alexa647-labelled CAII, profiling panel (AID 1122); conditions: CAII-A647 binding fluorescence, higher = more signal
[5] = COS7 lysate on small-molecule microarray, probe aHis, 635 nm (AID 1123); conditions: COS7 cell lysate, fluorescence, higher = more signal;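 also: z-score combines 667nm fluorescence intensity with signal-to-noise per printed compound spot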
[6] = probe aLAP1 signal on lysate-treated microarray – cell lysate, small-molecule microarray, COS7 lysate, primary screen (AID 1124); conditions: probe aLAP1, fluorescence, higher = more signal;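 also: lysate comes from COS7 cells expressing LAP1 and is applied at 0.3 µg/mL; score merges spot fluorescence near 667 nm with signal-to-noise over triplicate slides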
Sam68 (KHDRBS1) = assay: compounds binding KHDRBS1 protein – biochemical, small-molecule microarray, 635 nm fluorescence, primary screen (AID 1125); conditions: higher = more signal;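 also: score merges 667 nm channel intensity with signal to noise over triplicate slides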
[7] = test system: Chordin-like protein 2 (CHRDL2); assay: compounds binding chordin-like 2 – biochemical, small-molecule microarray, 635 nm fluorescence, primary screen (AID 1126); conditions: fluorescence 635 nm, higher = more signal;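 also: printed compound slides probed with Chrdl2 protein at 4 µg/mL for 1 h at 4 C; score merges 667 nm emission intensity with signal to noise over three replicate slides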
[8] = biological target: Concanavalin-A (Canavalia ensiformis) (UniProt P02866); assay: compounds binding concanavalin A lectin – biochemical, small-molecule microarray, Alexa647 label, 635 nm, artefact control for SMM control protein annotation, primary screen (AID 1127); conditions: ConA-A647 binding fluorescence, higher = more signal;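 also: z combines 667 nm emission intensity with signal-to-noise across three replicate slides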
[9] = compounds binding Alexa647 anti-His antibody – biochemical, small-molecule microarray, 635 nm fluorescence, artefact control for SMM control protein annotation, primary screen (AID 1128); conditions: higher = more signal;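 also: score merges feature fluorescence with signal-to-noise for each printed compound spot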
[10] = test system: Human papillomavirus type 1a E7 protein (residues 1-88); assay: HPV1a E7 small-molecule binders, primary screen, biochemical, small-molecule microarray, residues 1-88, 635 nm (AID 1129); conditions: small-molecule microarray binding, fluorescence 635 nm; higher = more signal
[11] = biological target: Focal adhesion kinase 1 (Homo sapiens) (UniProt Q05397); assay: PTK2 protein binding on printed compound slides – biochemical, small-molecule microarray, 635/667 nm fluorescence, BSA, DTT, primary screen (AID 1130); conditions: 635 nm fluorescence, higher = more signal;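 also: composite of spot emission at 667 nm and signal to noise over triplicate slides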
[12] = test system: Fibrinogen (Alexa647-labelled); assay: Alexa647-fibrinogen binding to printed small molecules – biochemical, small-molecule microarray, 635/667 nm fluorescence, artefact control for SMM control-protein annotation, profiling panel (AID 1131); conditions: fibrinogen-A647 binding fluorescence, higher = more signal;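 also: z-score merges 667 nm fluorescence with per-spot signal-to-noise over triplicate slides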
[13] = biological target: Follistatin (Homo sapiens) (UniProt P19883); assay: FST protein binding to printed compounds – biochemical, small-molecule microarray, 635/667 nm fluorescence, primary screen (AID 1132); conditions: 635 nm fluorescence, higher = more signal
[14] = biological target: Fibroblast growth factor 2 (Homo sapiens) (UniProt P09038); assay: basic fibroblast growth factor binding to printed compounds – biochemical, small-molecule microarray, 635/667 nm fluorescence, primary screen (AID 1133); conditions: FGF2, fluorescence 635/667, higher = more signal
[15] = JC-1 mitochondrial potential readout, lung cancer cells – cell-based, A549, JC-1 fluorescence, basal, 24 h, 100 nL, profiling panel (AID 1138); conditions: higher = more signal;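 also: A549 lung adenocarcinoma cells under basal conditions with no added stimulus; test concentration not given here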
Lefty1 = Lefty1 protein binding to printed compounds – biochemical, small-molecule microarray, 635/667 nm fluorescence, primary screen (AID 1139); conditions: fluorescence 635/667, higher = more signal
[16] = test system: wheat germ agglutinin (Triticum aestivum), Alexa647-labelled; assay: Alexa647-WGA lectin binding to printed small molecules – biochemical, small-molecule microarray, 635/667 nm fluorescence, artefact control for SMM control-protein annotation, profiling panel (AID 1140); conditions: WGA-A647 binding, 635 nm fluorescence, higher = more signal;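 also: score merges 667 nm feature emission with signal to noise over triplicate slides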
[17] = biological target: Luciferin 4-monooxygenase (Photinus pyralis) (UniProt P08659); assay: inhibition of purified Photinus pyralis luciferase – biochemical, luminescence, purified enzyme, 2006 set, primary screen (AID 1141); conditions: purified firefly luciferase, SteadyGlo luminescence, 30 min; higher = more signal, called active from +8 up or from −8 down;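 also: cell-free assay with purified firefly luciferase at 100 ng per well in PBS; test concentration not given here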
Luciferin 4-monooxygenase (Photinus pyralis), sequence (P08659 whole entry, looked up): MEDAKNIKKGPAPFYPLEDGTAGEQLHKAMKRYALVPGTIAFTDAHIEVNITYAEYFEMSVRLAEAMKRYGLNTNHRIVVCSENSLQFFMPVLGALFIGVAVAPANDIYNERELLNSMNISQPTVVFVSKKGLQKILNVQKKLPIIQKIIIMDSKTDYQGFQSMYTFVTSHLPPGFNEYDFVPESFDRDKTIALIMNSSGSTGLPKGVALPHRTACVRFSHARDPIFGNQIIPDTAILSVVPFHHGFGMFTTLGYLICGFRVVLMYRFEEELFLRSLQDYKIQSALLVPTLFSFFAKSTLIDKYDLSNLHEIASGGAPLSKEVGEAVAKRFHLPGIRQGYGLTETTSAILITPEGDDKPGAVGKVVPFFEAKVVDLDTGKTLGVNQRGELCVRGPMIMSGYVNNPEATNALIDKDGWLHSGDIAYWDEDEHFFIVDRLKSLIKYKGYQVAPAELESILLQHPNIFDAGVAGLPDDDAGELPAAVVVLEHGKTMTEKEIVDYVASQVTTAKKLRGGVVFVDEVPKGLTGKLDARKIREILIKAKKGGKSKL

Concanavalin-A (Canavalia ensiformis), sequence (P02866 whole entry, looked up): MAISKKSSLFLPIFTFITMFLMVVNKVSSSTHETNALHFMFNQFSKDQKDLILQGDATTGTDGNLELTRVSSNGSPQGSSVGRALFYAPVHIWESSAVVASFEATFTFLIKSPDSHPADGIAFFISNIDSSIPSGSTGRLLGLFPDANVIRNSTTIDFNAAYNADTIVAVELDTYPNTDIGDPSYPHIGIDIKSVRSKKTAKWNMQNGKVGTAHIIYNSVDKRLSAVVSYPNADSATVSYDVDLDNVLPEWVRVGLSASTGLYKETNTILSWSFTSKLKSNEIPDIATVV
Focal adhesion kinase 1 (Homo sapiens), sequence (Q05397 whole entry, looked up): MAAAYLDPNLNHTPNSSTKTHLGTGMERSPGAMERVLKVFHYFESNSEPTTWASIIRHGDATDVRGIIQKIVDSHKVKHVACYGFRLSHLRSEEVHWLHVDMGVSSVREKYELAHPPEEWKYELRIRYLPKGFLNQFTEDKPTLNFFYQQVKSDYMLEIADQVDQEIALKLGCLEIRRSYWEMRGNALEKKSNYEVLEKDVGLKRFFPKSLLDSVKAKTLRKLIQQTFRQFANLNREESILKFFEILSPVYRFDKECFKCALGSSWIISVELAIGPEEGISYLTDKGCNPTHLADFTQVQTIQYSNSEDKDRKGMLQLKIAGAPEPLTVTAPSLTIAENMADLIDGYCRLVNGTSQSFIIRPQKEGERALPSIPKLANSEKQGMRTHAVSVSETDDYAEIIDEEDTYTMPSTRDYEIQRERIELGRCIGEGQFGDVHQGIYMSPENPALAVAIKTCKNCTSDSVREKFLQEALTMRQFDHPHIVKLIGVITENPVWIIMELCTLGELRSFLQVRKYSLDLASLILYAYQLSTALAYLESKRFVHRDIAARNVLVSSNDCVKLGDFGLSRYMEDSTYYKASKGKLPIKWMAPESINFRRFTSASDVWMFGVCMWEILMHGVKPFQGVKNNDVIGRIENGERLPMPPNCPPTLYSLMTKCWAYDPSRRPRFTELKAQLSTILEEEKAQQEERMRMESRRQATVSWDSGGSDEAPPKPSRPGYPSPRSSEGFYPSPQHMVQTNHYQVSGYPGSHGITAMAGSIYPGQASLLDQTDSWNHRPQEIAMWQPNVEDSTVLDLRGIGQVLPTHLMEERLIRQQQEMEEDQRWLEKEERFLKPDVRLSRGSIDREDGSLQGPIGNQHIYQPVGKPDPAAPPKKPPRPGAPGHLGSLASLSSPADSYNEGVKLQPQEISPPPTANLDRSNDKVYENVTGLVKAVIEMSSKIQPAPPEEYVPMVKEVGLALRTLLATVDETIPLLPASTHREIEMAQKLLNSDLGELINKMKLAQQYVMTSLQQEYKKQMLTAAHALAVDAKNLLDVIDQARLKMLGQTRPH
Follistatin (Homo sapiens), sequence (P19883 whole entry, looked up): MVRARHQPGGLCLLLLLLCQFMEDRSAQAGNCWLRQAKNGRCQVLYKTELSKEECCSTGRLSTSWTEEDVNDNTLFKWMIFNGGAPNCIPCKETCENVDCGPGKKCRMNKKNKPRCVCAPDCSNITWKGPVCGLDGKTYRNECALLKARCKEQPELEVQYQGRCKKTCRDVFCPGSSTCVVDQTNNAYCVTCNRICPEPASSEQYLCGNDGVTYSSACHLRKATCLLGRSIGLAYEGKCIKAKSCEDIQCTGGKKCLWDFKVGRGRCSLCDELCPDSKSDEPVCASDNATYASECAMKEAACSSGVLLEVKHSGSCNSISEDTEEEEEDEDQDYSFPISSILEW
Albumin (Bos taurus), sequence (P02769 whole entry, looked up): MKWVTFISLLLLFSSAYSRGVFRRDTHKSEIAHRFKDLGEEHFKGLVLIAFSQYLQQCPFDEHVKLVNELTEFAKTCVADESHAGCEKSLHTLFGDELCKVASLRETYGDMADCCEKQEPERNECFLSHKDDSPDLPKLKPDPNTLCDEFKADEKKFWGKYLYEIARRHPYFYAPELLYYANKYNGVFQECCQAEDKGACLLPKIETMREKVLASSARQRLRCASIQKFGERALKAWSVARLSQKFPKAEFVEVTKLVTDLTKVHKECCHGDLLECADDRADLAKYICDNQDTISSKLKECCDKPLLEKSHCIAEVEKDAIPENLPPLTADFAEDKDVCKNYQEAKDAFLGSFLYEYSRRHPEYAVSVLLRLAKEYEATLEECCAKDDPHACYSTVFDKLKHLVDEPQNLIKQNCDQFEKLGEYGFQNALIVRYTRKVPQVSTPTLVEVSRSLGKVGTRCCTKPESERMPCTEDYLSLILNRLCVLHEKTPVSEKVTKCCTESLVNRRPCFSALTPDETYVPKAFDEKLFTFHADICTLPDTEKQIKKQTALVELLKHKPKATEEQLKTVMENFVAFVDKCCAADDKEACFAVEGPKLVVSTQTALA
Fibroblast growth factor 2 (Homo sapiens), sequence (P09038 whole entry, looked up): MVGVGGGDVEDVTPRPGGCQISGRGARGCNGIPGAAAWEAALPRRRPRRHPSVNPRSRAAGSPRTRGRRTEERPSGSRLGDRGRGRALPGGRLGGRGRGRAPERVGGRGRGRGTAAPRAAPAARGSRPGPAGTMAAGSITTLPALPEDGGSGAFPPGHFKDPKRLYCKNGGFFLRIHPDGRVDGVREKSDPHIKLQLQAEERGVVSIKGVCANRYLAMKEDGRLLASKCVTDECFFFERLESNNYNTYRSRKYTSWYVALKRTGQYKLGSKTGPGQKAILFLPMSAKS

| SMILES | composite z-score (Albumin (Bos taurus)) | composite Z-score [1] | composite z-score [2] | composite z-score [3] | composite z-score [4] | composite z-score [5] | composite z-score [6] | composite z-score (Sam68 (KHDRBS1)) | composite z-score [7] | composite z-score [8] | composite z-score [9] | composite z-score [10] | composite z-score [11] | composite z-score [12] | composite z-score [13] | composite z-score [14] | z-score [15] | composite z-score (Lefty1) | composite z-score [16] | z-score [17] |
| --- | --- | --- | --- | --- | --- | --- | --- | --- | --- | --- | --- | --- | --- | --- | --- | --- | --- | --- | --- | --- |
| C=C(CCCC)C(=O)CC[C@@H](OC(=O)c1ccccc1-c1ccccc1C(=O)O)c1ccc(CO)o1 | 0.26 | -0.27 (inactive) | 0.135 | -0.0028 | 0.549 | 0.413 | 0.941 | 1.18 | 0.593 | 0.786 | 0.39 | 1.1 | -0.248 | 0.294 | 1.3 | 1.31 | 0.31 | 1.38 | 0.445 | -3.84 (inactive) |
| NC(=O)NCC#Cc1ccc2c(c1)[C@]1(C(=O)N2)[C@H](c2ccc(O)cc2)N2[C@H](c3ccccc3)[C@H](c3ccccc3)OC(=O)[C@H]2[C@@H]1C(=O)N1CCN(c2ncccn2)CC1 | 0.317 | 1.24 (inactive) | 0.191 | -0.0048 | 0.396 | 1.64 | 0.32 | -0.0586 | -0.165 | 0.377 | 1.05 | 0.855 | -0.75 | 0.486 | 0.743 | -0.0346 | -1.1 | -0.112 | 0.297 | -1.43 (inactive) |
| CC(C)N1C(=O)c2ccccc2[C@](C)(C(=O)NCCCN(C)C)[C@@H]1c1ccc(CO)cc1 | 0.222 | -0.264 (inactive) | -0.149 | -0.0903 | 0.526 | 1.45 | 1.01 | -0.283 | -0.85 | -1.41 | -0.439 | 0.717 | 2.34 | 0.562 | -0.106 | -0.224 | 0.256 | -0.573 | 0.231 | -0.562 (inactive) |
| O=C(NCCN1CCOCC1)[C@@H]1c2ccccc2C(=O)N(Cc2cc(F)cc(C(F)(F)F)c2)[C@H]1c1ccc(CO)cc1 | -0.265 | -0.543 (inactive) | 0.49 | -0.222 | 0.724 | 2.53 | -0.062 | 0.463 | -1.55 | -0.287 | 0.195 | 0.0794 | 0.205 | -0.732 | 0.687 | -0.77 | 2.17 | 0.314 | -0.254 | -0.183 (inactive) |
| C=CCNC(=O)[C@H]1[C@@H]2C(=O)O[C@@H](c3ccccc3)[C@@H](c3ccccc3)N2[C@@H](c2ccc(OCCO)cc2)[C@]12C(=O)N(C(=O)OCCOC)c1ccc(C#CC3(O)CCCCCC3)cc12 | -1.02 | -0.586 (inactive) | 0.373 | 0.308 | 0.615 | 1.9 | 1.5 | 1.3 | 1.1 | 1.07 | 0.632 | 1.21 | 1.32 | 0.888 | 1.36 | 1.58 | 0.208 | 1.47 | 0.777 | -1.86 (inactive) |
| C=CCCN(CC#C[C@H]1Oc2ccccc2S(=O)(=O)N2CCC[C@@H]12)S(=O)(=O)c1ccc(C)cc1 | 0.0985 | 0.671 (inactive) | 0.0311 | -0.102 | 0.208 | 0.273 | 0.758 | 0.215 | 0.607 | -0.464 | 0.881 | 0.136 | 0.172 | -0.348 | 0.546 | 1.22 | 0.957 | 0.317 | -0.0231 | -0.291 (inactive) |
